In PubChem BioAssay AID1259336 (Sattelle Laboratory, UCL Respiratory, Division of Medicine, …, 2017):
Values without a mark were called inactive. No stated cut-off is given here; in the data, active means log2 fold change growth below about -1.8; inactive means the rest.

Experiment: anthelmintic activity against nematode growth – whole organism, log2 fold change (AID 1259336);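 further: growth scored by imaging after five days at 20 °C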
Conditions: C. elegans growth, anthelmintic screen; hits give low values

SMILES	log2 fold change growth
CCc1ccc([C@@H](NCc2nc(N)nc(N(C)C)n2)C(C)C)cc1	0.433
Cc1cc(=O)[nH]c(-n2nc(C)cc2C)n1	0.36
O=C(Cn1ccnc1[N+](=O)[O-])NCc1ccccc1	0.415
Cc1noc(C)c1C(=O)N1CCC[C@H](c2[nH]c3c(C)cccc3c2-c2ccncc2)C1	-0.149
C[C@@H](C(=O)N1CCCC1)N1CCN(S(=O)(=O)c2ccc(C(C)(C)C)cc2)CC1	0.667
CC(C)=CCC/C(C)=C\CNCCNC1C2CC3CC(C2)CC1C3 (stereo unspecified)	0.423
Cc1ccc(S(=O)(=O)N2CCN(C(=O)c3cc(-c4ccccc4)n[nH]3)CC2)cc1	-0.371
O=C(c1ccc(F)cc1)N(CCNc1ccccc1)c1ccccc1	0.348
COc1ccc(CN2CCOc3ccc([C@@](C)(O)CN(C)C)cc3C2)cc1C	0.162
Cn1c(=O)c2c(S(C)(=O)=O)snc2n(C)c1=O	0.155
COc1cc(CN2CCC3(C=Cc4ccccc43)CC2)cc2c1OCO2	-0.677
COc1ccc(-c2cnc3cnc(-c4cccc(OC(C)C)c4)cn23)cc1	-0.137
COc1ccc(N(CCc2cccc(C)n2)C(=O)C2CCCCC2)cc1	-0.0192
O=C(c1cc2ccccc2o1)N1CCN(Cc2ccc3c(c2)OCO3)CC1	0.212
COc1ccc2nc(C)cc(OCC(=O)Nc3ccccc3OC)c2c1	0.165
Cc1nc(-c2ccccn2)nc(N(C)CCc2ccccc2)c1Cl	-0.0752
